VP16 counter: counter-screen for ROR gamma inhibitors: Gal4-VP16 reporter; Potency, µM (titrated, usually from 53.6 µM), usual class: inhibitors; Drosophila S2 Gal4-VP16 UAS-luciferase, luminescence, 20 h; 3.5% of 310,000 active; AID 2546;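 also: Gal4-VP16 expression switched on by copper sulfate through the metallothionein promoter; nearly all actives have a fitted effect of over 50% in size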
TDP1 cell CPT: growth inhibition of DT40 Tdp1-/-;hTDP1 cells with camptothecin (screen for TDP1 inhibitors). chicken DT40 Tdp1-/-;hTDP1 cells + 20 nM CPT, ATP luminescence, 48 h. Potency, µM (doses to about 46.2 µM), actives largely listed as inhibitors. 12% of 420,000 active. AID 686979; also: nearly all actives have a fitted effect of over 55% in size
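Chicken DT40 Tdp1-/- cells complemented with human TDP1, 400 cells/well, exposed to compounds plus 20 nM camptothecin for at least 48 h at 37 C; viability read as ATP content by CellTiter-Glo luminescence.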
ALOX12 inh: blocks human arachidonate 12S-lipoxygenase | Potency, µM (series often up to 108 µM), most hits filed as inhibitors | P18054 | purified 12hLO, xylenol orange hydroperoxide absorbance | 1.1% of 580,000 active
Target sequence (P18054 whole entry, looked up): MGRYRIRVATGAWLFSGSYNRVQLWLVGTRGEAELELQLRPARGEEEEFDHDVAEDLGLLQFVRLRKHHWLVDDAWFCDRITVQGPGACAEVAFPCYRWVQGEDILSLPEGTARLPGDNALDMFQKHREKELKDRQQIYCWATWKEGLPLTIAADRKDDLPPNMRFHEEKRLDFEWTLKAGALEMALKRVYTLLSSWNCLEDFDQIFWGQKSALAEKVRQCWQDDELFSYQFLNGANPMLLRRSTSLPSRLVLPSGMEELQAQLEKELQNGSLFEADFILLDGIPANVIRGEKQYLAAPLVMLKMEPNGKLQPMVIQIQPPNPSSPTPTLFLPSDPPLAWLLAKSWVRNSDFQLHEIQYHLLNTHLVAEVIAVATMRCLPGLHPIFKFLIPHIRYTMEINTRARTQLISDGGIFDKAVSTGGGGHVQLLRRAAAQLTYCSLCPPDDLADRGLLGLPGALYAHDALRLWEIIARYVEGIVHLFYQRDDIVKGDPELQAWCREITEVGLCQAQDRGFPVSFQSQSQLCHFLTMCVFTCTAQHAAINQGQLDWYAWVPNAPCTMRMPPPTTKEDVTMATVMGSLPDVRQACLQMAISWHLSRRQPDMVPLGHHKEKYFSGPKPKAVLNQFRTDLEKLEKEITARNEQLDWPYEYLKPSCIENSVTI
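Hydroperoxide product was detected by ferrous iron/xylenol orange as the 573 to 405 nm absorbance ratio. Arachidonic acid at 40 uM (final) was turned over for 30 min at room temperature by 150 nM human 12hLO, pH 7.0 Hepes buffer, after 15 min compound preincubation.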
RORg inh: inhibitors of mouse ROR gamma transcriptional activity; P51450; Drosophila S2 Gal4-RORgamma UAS-luciferase reporter, 20 h; Potency, µM (doses to about 53.6 µM), hits mostly inhibitors; 5.4% of 310,000 active; also: nearly all actives have a fitted effect of over 60% in size
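Schneider cells (Drosophila), stable Gal4 DBD–ROR gamma + UAS-luc; 1 hr cmpd preincubation; Cu2+ induction 700 uM final; 20 hr ambient; luminescence.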
DT40 TDP1 no CPT: qHTS for Inhibitors of human tyrosyl-DNA phosphodiesterase 1 (TDP1): qHTS in cells in absence of CPT. 15% of 420,000 active. DT40 Tdp1-/- hTDP1 cells, no CPT, ATP luminescence, 48 h. Potency, µM (doses to about 46.2 µM), actives largely listed as inhibitors. AID 686978, 2013; also: nearly all actives have a fitted effect of over 55% in size
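Camptothecin absent (DMSO only). Human TDP1-complemented DT40 knockout cells, 400 cells/well, 37 °C for minimum 48 hr; ATP measured via CellTiter-Glo, 30 min dark incubation, luminescence.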
ELG1 DNA repair: ELG1-dependent DNA repair inhibition | 2.3% of 330,000 active | HEK293T ELG1-luciferase reporter, luminescence, 16 h; DNA damage induced by 5-fluorouridine | Potency, µM (highest dose often 46.1 µM), usual class: inhibitors; also: nearly all actives have a fitted effect of over 55% in size
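Overnight (16 hr) co-exposure of 2,000 cells/well to 5-fluorouridine and compound at 37 °C preceded detection. Luciferase was quantified via ONE-Glo luminescence; loss of signal denotes inhibition.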
A number is an active result; 0 = inactive; ? = inconclusive; - = not tested or not shown; ! = not active in a repeat; [ ] = dose if it differs, or a comment. Compounds with a hit are over-represented: about 15% of the library has one in this group of screens. Calls follow the shape of the dose curve; as a rule, active = well fitted curve in the direction sought with a large enough effect; inconclusive = small, poorly fitted or top-dose-only effect, or another doubt; inactive = no such curve, though single readings can be large; an effect the other way counts as inactive or inconclusive.

SMILES	VP16 counter	TDP1 cell CPT	ALOX12 inh	RORg inh	DT40 TDP1 no CPT	ELG1 DNA repair
C[C@H](NC(=O)c1nc[nH]c1C(=O)N[C@@H](Cc1ccccc1)C(=O)OC(C)(C)C)C(=O)OCc1ccccc1	?	?	0	7.94µM	18.4µM	0
CS(=O)(=O)N1CCCN(C(=O)c2cnn(Cc3ccccc3Cl)c2)CC1	-	-	0	-	-	-
COCCc1noc(C2Cc3ccccc3N2C(=O)Nc2cc(C)cc(C)c2)n1 (stereo not drawn)	-	-	0	-	-	-
CC1Cc2cc(C(=O)c3cc4cc(Cl)ccc4o3)ccc2N1S(C)(=O)=O (stereo not drawn)	-	-	0	-	-	-
COc1cc2nc(Cl)nc(NC3CCN(C)CC3)c2cc1OC	-	11µM	-	-	?	-
Cc1ccccc1NC(=O)CSc1nnc(C(C)N2C(=O)COc3ccccc32)n1C (stereo not drawn)	-	-	0	-	-	-
C[C@H]1NC(=O)[C@]2(C)[C@@H](c3ccccc3)[C@H]3COc4ccccc4[C@@H]3N2C1=O	-	0	0	-	0	-
CCC(=O)N1CCc2cc(S(=O)(=O)CCC(=O)N3CCN(c4ccccc4Cl)CC3)ccc21	-	18.4µM	0	-	?	-
CC(=O)NC12CC3CC(C1)CC(C(=O)NCCc1ccc(F)cc1)(C3)C2	-	-	0	-	-	-
O=C(Nc1cccc(C2=NCCN2)c1)Nc1cccc(C2=NCCN2)c1	0	9.2µM	0	0[10 µM]	7.3µM	-
COc1ccc(-c2csc(C(NC(C)=O)c3ccc(F)c(F)c3)n2)cn1 (stereo not drawn)	-	23µM	0	-	?	-
CCOCc1c(C(=O)NC2=Nc3ccccc3NC(CC)=C2C(=O)OCC)oc2ccccc12	0	23µM	0	0	16µM	8.2µM
CCOc1ccccc1OCC(=O)Nc1cccc2cccnc12	-	-	0	-	-	-
CCCc1nc(SCc2cccnc2)c2c(=O)n(C)c(=O)n(C)c2n1	0	?	0	0	16µM	16µM
Cc1ccc(S(=O)(=O)N2[C@@H](c3ccc(Cl)c(Cl)c3)C(C(=O)O)=C[C@H]2CC2CCCC2)cc1	-	0	28µM	-	0	0
O=C(Nc1ccccc1)N1CCC2(CC1)C(=O)NCN2Cc1ccc(Cl)cc1	-	-	0	-	-	-
COc1ccc(C(=O)Nc2ccc(S(=O)(=O)N3CCc4ccccc43)cc2)cc1	-	25.9µM	0	-	23.1µM	-
COc1ccc(C(=O)Cc2ccccc2OC(=O)c2ccccc2)cc1	-	-	0	-	-	-
O=C(Nc1ccccc1)C1CCCN1c1ncnc2ccccc12 (stereo not drawn)	-	-	0	-	-	-
CCOc1cc(NC(=O)c2ccco2)c(OCC)cc1NC(=O)COc1ccccc1C	-	4.61µM	0	-	4.11µM	-
CCN(CC(=O)N1c2ccccc2OCC1c1ccccc1)Cc1nc2ccccc2c(=O)[nH]1 (stereo not drawn)	-	-	0	-	-	-
Cc1cc(=O)[nH]c(SCC(=O)Nc2nc(-c3ccccc3)c(-c3ccccc3)o2)n1	0	0	0	0	0	0
O=C(CCSc1ccc(Cl)cc1)c1cccs1	?	1.8µM	0	?	2.3µM	0
Cc1cccc(NC(=O)CSc2nc(-c3ccccc3)cn2-c2ccccc2)c1C	-	?	?	-	23.1µM	-
CC1(c2ccccc2)CC(C)(C)N(C(=O)c2ccccc2Cl)c2ccccc21 (stereo not drawn)	-	6.5µM	0	-	5.2µM	-
SMILES	VP16 counter	TDP1 cell CPT	ALOX12 inh	RORg inh	DT40 TDP1 no CPT	ELG1 DNA repair
Nc1nccnc1C(=O)NCc1cn(-c2ccccc2)nc1-c1ccccc1	-	-	0	-	-	-
Cc1ccccc1C1(CC(=O)N2CC3(C)CC2CC(C)(C)C3)CC(=O)N(Cc2cccnc2)C1=O (stereo not drawn)	-	0[9.04 µM]	0	-	21µM	-
CCCC(=O)Nc1ccc(-c2nc3cc(C(C)C)ccc3o2)cc1	-	-	0	-	-	-
CCCNC(=O)N(C1CCOCC1)C1CCN(C(=O)c2ccc(OC)nc2OC)CC1	-	-	0	-	-	-
CS(=O)(=O)c1cccc(C(=O)Nc2ccc(-c3nc4ccccc4[nH]3)cc2)c1	?	8.2µM	0	0	7.3µM	0
O=C1COc2ccc(C(=O)CSc3nnc(Cc4cccs4)n3-c3ccc(Cl)cc3)cc2N1	0	18µM	0	0	18µM	?
Cc1c(NC(=O)c2cc(-n3cnnc3)ccc2Cl)cccc1-c1nc2ccccc2o1	0	0	0	0	?	?
CC(C)(C)c1ccc(/C=N/Nc2nncn2N)cc1	?	0	0	0	0	?
Cc1nc(SCc2ccc(O)c([N+](=O)[O-])c2)c([N+](=O)[O-])[nH]1	0	21µM	?	0	21µM	0
O=C(CCc1ncc(-c2ccc(F)cc2F)o1)NCc1ccc(C(=O)N2CCCC2)cc1	-	-	0	-	-	-
COc1ccc(OC)c(-c2noc(N3CCN(c4ccc(Cl)cc4)CC3)n2)c1	-	?	0	-	15µM	-
Cc1ccc(OCC(=O)Nc2ccc3c(c2)nc(CCNC(=O)c2ccco2)n3C)cc1	-	?	0	-	?	-
COC(=O)Cn1cnc2sc(C)c(S(=O)(=O)N3CCN(c4ccccc4OC)CC3)c2c1=O	0	0	0	0	0	?
C[C@@H]1COC(Nc2ccc3ncnc(Nc4ccc(OCc5nccs5)c(Cl)c4)c3c2)=N1	-	-	0	-	-	-
COc1cccc(/C=N/Nc2nn3cnnc3c3ccccc23)c1O	2.8µM	2.6µM	0	1.4µM	1.2µM	0
O=C(CSc1nnnn1-c1cccc2c1CCCC2)N1CCCC1	?	16µM	0	0	23µM	0
CSc1nc(C)c2c(n1)N(c1ccc(F)cc1)CC2	0	0	0	0	?	0
Cc1ccc(Nc2nc(CSc3nnnn3C3CC3)cs2)cc1	-	-	0	-	-	-
Cc1ccc(C(=O)NC(=S)NCC2CCCO2)cc1Br (stereo not drawn)	?	?	28µM	5µM	29µM	?
CC(=O)N1C[C@@H]2CCCN3CCC[C@@H]([C@H]23)[C@H]1CCCC(=O)NCCCN1CCCC1=O	-	-	0	-	-	-
O=[N+]([O-])c1ccc2nc(N3CCCC3)sc2c1	0	?	?	0	18µM	?
CCOC(=O)CC1COCCN1C(=O)c1cn(Cc2ccc(F)cc2Cl)nn1 (stereo not drawn)	-	-	0	-	-	-
CCN(CC)c1ccc(S(=O)(=O)N(CC)CC)cc1N	-	-	0	-	-	-
Cc1ccc(C(C)C)c(OCC(=O)Nc2ccc3c(c2)nc(CCNC(=O)c2ccco2)n3C)c1	-	?	0	-	10µM	-
Cc1ccc(NCC(=O)N2CCN(S(=O)(=O)c3ccc4ccccc4c3)CC2)cc1F	-	-	0	-	-	-
SMILES	VP16 counter	TDP1 cell CPT	ALOX12 inh	RORg inh	DT40 TDP1 no CPT	ELG1 DNA repair
O=C(NCc1cccnc1)C1CCN(S(=O)(=O)c2cccc(C(F)(F)F)c2)CC1	-	0	0	-	0	0
CCC(=O)Nc1ccc(/C=C(\C(C)=O)C(=O)c2ccccc2)cc1	0	?	?	0	23µM	?
O=c1[nH]c(-c2cccnc2)nc2sc(-c3ccccc3)cc12	0	0.52µM	0	0	0.52µM	?
COc1ccc(-c2oc(=O)c3cc(OC)c(OC)cc3c2-c2ccc3c(c2)OCO3)cc1	-	16.4µM	0	-	18.4µM	?
Nc1c(NCCN2CCCCC2)c2ccccc2oc1=O	0	14.6µM	0	0	16.4µM	0
Cc1cc(-c2ccc(S(=O)(=O)Nc3cccc(C)c3C)s2)on1	-	2.9µM	0	-	2.6µM	-
Cc1cccc(N2CCN(C(=O)c3ccccc3SCC(=O)N3CCCC3)CC2)c1C	-	9.2µM	0	-	13µM	?
